Data on 40 compounds can be found in PubChem BioAssay (NCI).

This is part of a sample that, as a whole, favours compounds with a hit. Of some 83,000 tested, about 20% had one in any assay.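 Single-dose data. Exposure time 48 hours. Values below 10 considered active.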 Calls of active or inactive are those of the source.

The subject of this assay is SK-MEL-2 melanoma. Nature of the assay: NCI-60 one-dose screen, 48 h (100 = growth as untreated, 0 = no growth, -100 = all killed). Conditions: 10 µM unless noted. How it is done:
Growth inhibition of the SK-MEL-2 human tumor cell line is measured as a screen for anti-cancer activity. Cells are grown in 96 well plates and exposed to the test compound for 48 hours. Compounds are tested at a single concentration, which is 10^-5 M for most compounds. The reported endpoint is percent growth (GI% or GIPRCNT), where numbers from 0 - 100% represent growth inhibition, and numbers from -100% - 0 represent cell death. For example, a value of 40 represents 60% growth inhibition. A value of 0 means no net growth occurred over the course of the experiment. A value of -40 indicates 40% of cells at the beginning of the experiment died by the end of the experiment. A value of -100 means all cells are dead at the end of the experiment.
NCI-60 Human Tumor Cell Lines Screen was performed using the standard one-dose NCI protocol, which is described in more detail at https://dtp.cancer.gov/discovery_development/nci-60/default.htm.
Compounds with GIPRCNT values below 10 were considered active. Activity score was based on GIPRCNT using the following formula: […]
Score is 0 for GIPRCNT values of 100 or above, 50 for GIPRCNT values of 0, and 100 for GIPRCNT values of -100.
On to `C#Cc1nc(C2=C(C)C(=O)/C(=N/OC(C)=O)C2)cs1`, for which the growth was 96.9% (inactive).
`O=C1Nc2cc(Cl)ccc2/C1=C\c1ccc(OCc2ccc([N+](=O)[O-])cc2)cc1`: the growth is 101% (inactive).
Turning to `Cc1cc2nc3c4cc(Cl)ccc4n(CC(=O)NCCN(C)C)c3nc2cc1C`, the growth is 112% (inactive).
Consider `CN(C)CCCNc1c2ccc(Cl)cc2nc2c1oc1ccccc12`, for which the growth is 21.3% (inactive).
Turning to `O=C(CCN1C(=O)/C(=C/c2ccccc2)SC1=S)N1CCOCC1`, the growth is 112% (inactive).
Then `O=C(N/N=C/c1cccs1)c1[nH]c2ccc(Br)cc2c1-c1ccccc1`, with 20.3% (inactive); and `N#Cc1ccc(/C=N/NC(=O)c2[nH]c3ccc(Br)cc3c2-c2ccccc2)s1`, with 30.4% (inactive); and `COc1ccc(NC2=C(Cl)C(=O)C(C)=C(C)C2=O)cc1OC`, with 83.7% (inactive).
For `Cc1[nH]nc2ncc(C#Cc3cncc(C(=O)Nc4ccc(CN5CCN(C)CC5)c(C(F)(F)F)c4)c3)cc12` the value was -44.6% (active); for `Clc1ccc(-c2cn3cc(Cc4ccc(Cl)c(Cl)c4)sc3n2)cc1`, 113% (inactive).
In the case of `O=C(NNc1nc2cc(F)ccc2n2c(CN3CC4(COC4)C3)ccc12)c1cnccn1`, the growth is 49.7% (inactive).
On to `COc1cc(OC)c(S(=O)(=O)NNC(=O)c2ccncc2)cc1C(=O)/C=C/c1ccc(C)cc1`, for which the growth was 109% (inactive).
Then `COc1cccc(-c2nn(-c3ccccc3)cc2-c2ccnc(N3CCN(C(=O)c4ccccc4)CC3)c2)c1`, with 89% (inactive); and `CC(C)(C)OC(=O)N1C(=O)c2c(c3c4ccccc4[nH]c3c3ccc4ccccc4c23)C1=O`, with 42.7% (inactive).
Then `C/C(=N\NC(N)=O)c1c(O)sc(=O)[nH]c1=O`, with 109% (inactive); and `COc1cc(/C=C/C(=O)c2cc(OC)c(OC)c(OC)c2)ccc1OCc1ccccc1`, with 80.7% (inactive).
Consider `Nc1c(C(=O)c2ccc(Br)cc2)oc2nc(-c3cnccn3)cc(-c3cccs3)c12`, for which the growth was 113% (inactive).
For `Cn1ccnc1C(=O)/C=C/c1ccc(NC(=O)Nc2ccccc2)cc1` the value was 102% (inactive); for `COc1cc(-c2nc3ccc(-c4nnc(SCC(=O)Nc5ccc(C(=O)/C=C/c6ccc(Cl)cc6)cc5)o4)cc3[nH]2)cc(OC)c1OC`, 100% (inactive).
`O=C(CCN1C(=O)/C(=C/c2ccccc2F)SC1=S)N1CCOCC1`: the growth was 113% (inactive).
For `NS(=O)(=O)c1ccc(Nc2nc(Nc3ccccc3)nc(-n3nc(-c4ccccc4)cc3-c3ccccc3)n2)cc1` the value was 56.3% (inactive).
As to `CCCC(=O)NC(c1ccc(N(CC)CC)cc1)c1cc(C)c2cccnc2c1O` (stereo not given), the growth was 23% (inactive).
For the compound `N=C1CC(=O)NN1C(=O)CSc1nc2sc3c(c2c(=O)n1-c1ccc(Cl)cc1)CCCC3`, the growth was 128% (inactive).
In the case of `COc1ccc(Cc2nn(CC(=O)N/N=C/c3ccc(Cl)cc3)c(=O)c3c(C)noc23)cc1`, the growth was 90.8% (inactive).
For `COc1cccc(NC2=CC(=O)C(C)=C(C)C2=O)c1`, the growth is 83.6% (inactive).
Then `CCOC(=O)c1c(Nc2ccccc2)nn2c(N)c(C#N)c(-c3ccccc3)nc12`, with 92.2% (inactive).
In the case of `CC(C)(C)Nc1nc2c(OCCc3ccccc3)cccn2c1-c1cccc(F)c1`, the growth is -81.2% (active).
For `CCN1C(=S)N(CC)C2C1N=C(SC)N2/N=C/C=C/c1ccccc1[N+](=O)[O-]` (stereo not given) the value was 123% (inactive); for `Cc1cc(C(NC(=O)CCCCCNc2cccc3c2C(=O)N(C2CCC(=O)NC2=O)C3=O)c2cccnc2)c(O)c2ncccc12` (stereo not given), -16.9% (active); for `COc1ccc(/C=N/Nc2ccnc3cc(Cl)ccc23)cc1Cl`, -88% (active).
For `N#Cc1c(-c2ccc(Cl)cc2)nc(SCc2ccccc2)nc1N1CCNCC1` the value was 112% (inactive); for `COc1ccc(-c2csc(N/N=C/c3c(-c4ccc(S(C)(=O)=O)cc4)nc4ccccn34)n2)cc1`, 114% (inactive).
Then `COc1ccc(-c2cc(C(=O)N=Nc3c(O)[nH]c4ccccc34)c3ccccc3n2)cc1OC`, with 107% (inactive); and `Nc1cc(-c2c[nH]c3ccc(F)cc23)nc2cc(-c3c[nH]c4ccc(F)cc34)nn12`, with 116% (inactive); and `CN1C(=S)N(C)C2C1NN=C1SC(c3ccccc3)=CC(=O)N12` (stereo not given), with 95.2% (inactive).
`NS(=O)(=O)c1cccc(Nc2nc(SCC(=O)c3ccc(Cl)cc3)nc3ccccc23)c1`: the growth is 77.3% (inactive).
For `COC1CCN(Cc2ccc3c(NNC(=O)c4cnccn4)nc4cc(F)ccc4n23)C1` (stereo not given), the growth is 74.7% (inactive).
As to `CCOC(=O)c1c(Nc2ccccc2)nn2c(N)c(C#N)c(-c3ccc(Cl)cc3)nc12`, the growth is 87% (inactive).
Then `C#Cc1nc(C2=C(C)C(OC(C)=O)/C(=N/OC(C)=O)C2)cs1` (stereo not given), with 92.8% (inactive).
As to `CCOC(=O)c1c(Nc2ccccc2)nn2c(-c3ccco3)c(C#N)cnc12`, the growth is 90.3% (inactive).
